# Rab9 prom act = activators of Rab9 promoter; Huh7 Rab9 promoter-luciferase reporter, luminescence, 24 h; 320,000 compounds, 2.8% hits; AID 485297; Potency, µM (series often up to 9.22 µM), for the others: top-dose activation, negative = inhibition, actives largely listed as activators; also: % of control where 0% means no effect; nearly all actives have a fitted effect of over 60% in size
#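 Using Huh7 cells stably transfected with Rab9 promoter–luciferase, compounds were incubated 24 h at 37 °C, 5% CO2; luciferase luminescence was read 10 min after reagent addition.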
# FLuc modulator = inhibits or activates purified firefly luciferase, miR-21 counter-screen; Potency, µM (series often up to 57.5 µM), inactives show top-dose activity change, negative = inhibition, hits mostly inhibitors; 360,000 compounds, 6.9% hits; purified FLuc, Km substrates, luminescence inhibition; AID 588342;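 also: plate controls were vehicle for no effect and reference inhibitor for full effect; nearly all actives have a fitted effect of over 55% in size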
# Target sequence (P08659 whole entry, looked up): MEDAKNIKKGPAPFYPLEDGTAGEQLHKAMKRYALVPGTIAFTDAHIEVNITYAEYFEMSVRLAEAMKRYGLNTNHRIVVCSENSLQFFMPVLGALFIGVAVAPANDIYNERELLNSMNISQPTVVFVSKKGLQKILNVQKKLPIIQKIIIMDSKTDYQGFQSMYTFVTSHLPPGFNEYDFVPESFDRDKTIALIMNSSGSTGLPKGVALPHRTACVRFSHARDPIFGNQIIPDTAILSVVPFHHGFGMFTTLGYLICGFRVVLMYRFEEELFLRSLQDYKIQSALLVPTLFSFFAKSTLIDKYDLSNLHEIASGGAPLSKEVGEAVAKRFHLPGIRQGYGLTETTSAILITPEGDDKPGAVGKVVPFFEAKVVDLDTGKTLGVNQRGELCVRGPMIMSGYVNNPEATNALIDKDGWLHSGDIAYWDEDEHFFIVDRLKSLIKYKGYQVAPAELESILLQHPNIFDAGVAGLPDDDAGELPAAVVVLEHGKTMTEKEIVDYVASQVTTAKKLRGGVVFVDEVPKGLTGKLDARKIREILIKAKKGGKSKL
#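 Purified P. pyralis luciferase (10nM final) with 10uM D-luciferin and 10uM ATP (Km levels) in 50mM Tris acetate pH 7.5, 10mM Mg acetate, 0.01% Tween-20, 0.05% BSA; qHTS 6-point titration, ~60 µM downward; luminescence read.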
# KinaseGlo FLuc = Kinase-Glo luciferase inhibition (counter-screen) | Q27757 | Potency, µM (top dose mostly 38.3 µM), for inactives: top-dose activity change, negative = inhibition, most hits filed as inhibitors | Kinase-Glo luciferase, ATP luminescence, 8 min | 200,000 compounds, 0.28% hits; also: % is scaled to controls: 0 for no effect and ±100 for the full control effect; nearly all actives have a fitted effect of over 60% in size
#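 Compound is pinned into ATP-containing buffer (10 uM ATP, imidazole pH 7.2, 7 mM MgCl2). Kinase-Glo luciferase reagent is then added. Light output is recorded following an 8-min room-temperature incubation.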
# SMN2 splice enh = increases expression of the SMN2 splice variant; 210,000 compounds, 2.8% hits; Potency, µM (titrated, usually from 46.1 µM), for inactives: at the highest dose activity change, positive = activation, hits mostly activators; AID 1458; HEK293 SMN2-luciferase splicing reporter, luminescence, 30-36 h; also: % of control where 0% means no effect; nearly all actives have a fitted effect of over 55% in size
#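 HEK293 cells carry an SMN2 minigene-luciferase reporter in which exon 7 inclusion puts luciferase in frame. Cells were seeded at 2000 cells/well, attached for 10-12 hours, then exposed to compounds for 30-36 hours at 37C before ONE-Glo luminescence.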
# ELG1 genotoxic = genotoxicity induction in ELG1-luciferase HEK293T cells; Potency, µM (doses to about 46 µM), inactives show top-dose activity change, positive = activation, hits mostly activators; 330,000 compounds, 1.3% hits; HEK293T ELG1-luciferase reporter, luminescence, 16 h; also: % of control where 0% means no effect; nearly all actives have a fitted effect of over 60% in size
#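 HEK293T cells expressing luciferase-tagged ELG1 were exposed to compound or DMSO vehicle for 16 hr at 37 °C and 5% CO2. Luciferase activity was then measured with ONE-Glo after 30 min at room temperature.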
# NPC1 promoter act = activators of NPC1 promoter | Huh7 NPC1 promoter luciferase reporter, 24 h | Potency, µM (doses to about 9.22 µM), inactives show top-dose activation, actives largely listed as activators | 320,000 compounds, 2.4% hits | AID 485313; also: % of control where 0% means no effect; nearly all actives have a fitted effect of over 60% in size
#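 Luminescence read-out of NPC1 promoter-driven luciferase in stably transfected Huh7 cells; compounds delivered in DMSO and left 24 h at 37C, 5% CO2, qHTS titration format.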
# The depositor's hits bear a star; u = inconclusive; x = no result shown; [ ] = another dose, or the depositor's remark. Shown are actives, neighbours in structure and some others; about 7.5% of the full set was active somewhere. Calls follow the shape of the dose curve; as a rule, active = well fitted curve in the direction sought with a large enough effect; inconclusive = small, poorly fitted or top-dose-only effect, or another doubt; inactive = no such curve, though single readings can be large; an effect the other way counts as inactive or inconclusive. Potency is read from the fitted curve at half-maximal effect.
SMILES,Rab9 prom act,FLuc modulator,KinaseGlo FLuc,SMN2 splice enh,ELG1 genotoxic,NPC1 promoter act
Cc1nc2cc(NC(=O)NCCCO)ccc2o1,-3.1%,-1.8%,-2.9%,x,3.4%,1.7%
COC(=O)CCC(=O)Nc1ccc(N=Nc2ccccc2)cc1,u,21.3µM*,0.3%,u,u,27.3%
Cc1ccc(C(=O)N2CCN(c3nc4ccccc4n3C)CC2)cc1,-4.8%,-0.2%,x,x,-5.8%,-1.0%
CC(C)C1N(C(=O)N2CCOCC2)CCN1S(=O)(=O)c1ccccc1 (configuration not stated),4.1%,-0.6%,x,x,-1.0%,-2.9%
Cc1cc(C)cc(OCC(=O)NCC2(N(C)C)CCCCC2)c1,x,-5.8%,x,x,x,x
O=C(CSCSCC(=O)Nc1ccc2c(c1)OCO2)Nc1ccc2c(c1)OCO2,-3.5%,16.9µM*,-4.4%,-7.2%,-2.5%,-0.7%
N=C1C(c2nc3ccccc3[nH]2)=C(O)CN1c1ccccc1,u,8.49µM*,3.9%,19.5%,20.6µM*,22.8%
CCCCNC(=O)c1ccc(Cc2nc3ccccc3[nH]2)cc1,x,x,0.7%,x,x,x
CC1CCCCN1S(=O)(=O)c1cc2c3c(c1)CC(=O)N3CCC2 (configuration not stated),x,4.9%,x,x,x,x
Cc1ccccc1C(=O)Nc1nncs1,21.7%,2.2%,20.6%,-7.2%,9.6%,0.4%
COc1ccc2oc(=O)c(C(=O)NC3CCCCCC3)cc2c1,-6.4%,15.1µM*,x,x,u,25.4%
O=C(COc1cccc(Cl)c1)Nc1ccc2c(c1)CCC2,12.8%,u,-3.0%,20.2%,3.0%,12.1%
O=C(Nc1ccc(-c2ccccc2)cc1)c1ccco1,0.5%,4.0%,1.3%,-4.1%,8.5%,-4.0%
COC(=O)c1ccc(NC(=O)Cn2nnc3ccccc32)cc1,2.82µM*,4.26µM*,-1.8%,12.6µM*,16.4µM*,3.55µM*
O=C(NCC1([N+](=O)[O-])CN(C(=O)c2ccccc2)CN(C(=O)c2ccccc2)C1)c1ccccc1,-10.5%,-1.2%,-2.4%,x,1.2%,-0.7%
O=C(O)CC/C=C\CC[C@H]1[C@@H](N2CCCCC2)[C@@H](O)C[C@@H]1OCc1ccc(-c2ccccc2)cc1,x,x,1.4%,x,x,x
CS/C(N)=N/N=C/c1ccc2c(c1)OCO2,2.82µM*,8.49µM*,x,x,u,u
CN(C)S(=O)(=O)c1ccc(C(=O)Nc2cccc(S(=O)(=O)NC3=NCCC3)c2)cc1,-2.6%,-18.5%,x,x,-0.1%,-1.6%
COc1ccc(Cl)cc1NC(=O)CN(C)CC(=O)NCc1ccc(F)cc1,x,x,x,x,-6.4%,x
O=C(NCCc1ccccc1)c1ccc(Cn2c(SCc3ccccc3F)nc3cccnc32)cc1,x,5.36µM*,x,x,x,x
CCN(CC)c1ccc(/C=N/NC(=O)Nc2ccccc2)cc1,3.16µM*,5.36µM*,0.3%,20µM*,-8.2%,3.98µM*
CCC(C)N1CC(O)=C(c2nc3ccccc3[nH]2)C1=N (configuration not stated),u,16.9µM*,1.8%,-5.8%,u,u
CC(C)c1ccc(/C=C/C(=O)n2nnc3ccccc32)cc1,x,1.69µM*,-2.1%,-10.0%,x,x
O=C(COC(=O)/C=C/c1ccccc1Cl)NCCNC(=O)COC(=O)/C=C/c1ccccc1Cl,-4.4%,1.2%,x,x,-1.1%,-4.9%
COc1cc(C(=O)Nc2nc(N)n(-c3ccccc3)n2)cc(OC)c1OC,17.4%,3.5%,-6.1%,u,16.0%,2.8%
SMILES,Rab9 prom act,FLuc modulator,KinaseGlo FLuc,SMN2 splice enh,ELG1 genotoxic,NPC1 promoter act
Nc1ccc(-c2nc3ccc(N)cc3[nH]2)cc1,u,15.1µM*,-12.2%,u,-8.5%,u
COc1ccccc1/C=N\Nc1ccccc1[N+](=O)[O-],2µM*,1.9µM*,x,x,9.2µM*,u
COc1ccc(OC)c(-c2csc(NC(=O)c3ccccc3F)n2)c1,-2.8%,15.1µM*,x,x,8.3%,-0.1%
CC(=O)ON(C(C)=O)S(=O)(=O)c1ccc(Cl)cc1,x,x,4.4%,x,x,x
CN(Cc1cccnc1)C(=O)Cc1ccc(NS(=O)(=O)c2cccc(C(F)(F)F)c2)cc1,-0.3%,2.7%,x,x,-2.7%,-1.3%
Cc1ccc(C(=O)/C=C\Nc2ccc(C)c(C)c2)cc1,1.58µM*,2.13µM*,-4.0%,11.2µM*,u,2µM*
Cc1[nH]c2ccccc2c1-c1cc(-c2cc(-c3c(C)[nH]c4ccccc34)on2)no1,x,x,-0.2%[7.66 µM],-4.4%[9.22 µM],x,x
O=C(Nc1ccc2c(c1)OCCO2)C(=O)NC1CC1,2.82µM*,4.78µM*,x,x,u,u

# Screening data: PubChem, National Center for Advancing Translational Sciences (NCATS)
